From PubChem BioAssay (EPA / NIEHS) come the findings set out here.

The target in experiment [1] is human CYP2C9, CYP2C9 (gene 1559) (UniProt P11712). Description: NVS_ADME_hCYP2C9: NovaScreen (NVS) CYP450-related Enzyme Activity (ADME) Assay for human CYP2C9 (AID 2283108). In a few lines: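 Cell-free assay of recombinant human CYP2C9 produced in Sf9 cells, with enzyme activity read by fluorescence intensity 0.75 h after compound addition. Loss of signal versus an acetonitrile negative control indicates inhibition. Primary screen used 10 uM in duplicate; actives were retested in concentration series.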
human CYP2C9, CYP2C9 (gene 1559), sequence (P11712 whole entry, looked up): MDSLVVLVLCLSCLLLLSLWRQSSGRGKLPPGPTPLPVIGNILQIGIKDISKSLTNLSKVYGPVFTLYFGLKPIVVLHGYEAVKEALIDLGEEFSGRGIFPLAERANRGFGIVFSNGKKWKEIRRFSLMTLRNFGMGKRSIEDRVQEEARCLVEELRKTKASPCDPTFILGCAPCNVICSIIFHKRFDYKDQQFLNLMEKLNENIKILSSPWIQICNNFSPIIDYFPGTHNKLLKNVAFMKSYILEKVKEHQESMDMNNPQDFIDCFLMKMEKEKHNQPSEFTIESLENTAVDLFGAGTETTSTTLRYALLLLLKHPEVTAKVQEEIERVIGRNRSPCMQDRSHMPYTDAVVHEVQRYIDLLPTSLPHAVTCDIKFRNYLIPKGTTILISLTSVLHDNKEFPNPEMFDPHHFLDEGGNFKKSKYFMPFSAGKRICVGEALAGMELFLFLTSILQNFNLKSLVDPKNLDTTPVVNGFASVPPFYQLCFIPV

Experiment [2] deals with Cytochrome P450 3A4 (Homo sapiens) (UniProt P08684). Description: NVS_ADME_hCYP3A4: NovaScreen (NVS) CYP450-related Enzyme Activity (ADME) Assay for human CYP3A4 (AID 2283110). Put shortly: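 Activity is derived from decreased fluorescence intensity relative to acetonitrile, measured 0.33 hour after dosing insect-cell-expressed CYP3A4 in a cell-free format. Screening used 10 uM in duplicate before concentration-response follow-up.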
Cytochrome P450 3A4 (Homo sapiens), sequence (P08684 whole entry, looked up): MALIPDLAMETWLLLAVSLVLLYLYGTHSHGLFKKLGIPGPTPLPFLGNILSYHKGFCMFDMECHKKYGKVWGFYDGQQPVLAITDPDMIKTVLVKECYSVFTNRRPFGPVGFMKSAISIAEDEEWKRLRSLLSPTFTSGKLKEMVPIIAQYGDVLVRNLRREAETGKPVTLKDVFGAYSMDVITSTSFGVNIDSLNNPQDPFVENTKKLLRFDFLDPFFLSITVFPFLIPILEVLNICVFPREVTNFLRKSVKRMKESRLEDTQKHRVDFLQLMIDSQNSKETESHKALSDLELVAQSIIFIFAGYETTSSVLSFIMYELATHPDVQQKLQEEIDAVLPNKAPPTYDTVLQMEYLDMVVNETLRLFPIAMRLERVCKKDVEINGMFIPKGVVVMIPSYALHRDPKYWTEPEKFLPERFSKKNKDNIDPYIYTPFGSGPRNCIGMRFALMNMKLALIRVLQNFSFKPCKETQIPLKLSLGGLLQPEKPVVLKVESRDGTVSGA

Experiment [3] has as its target Cytochrome P450 2C19 (Homo sapiens) (UniProt P33261). Description: NVS_ADME_hCYP2C19: NovaScreen (NVS) CYP450-related Enzyme Activity (ADME) Assay for human CYP2C19 (AID 2283113).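 As to AC50: potency for inhibition seen as loss of fluorescent signal.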 Put shortly: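 Biochemical CYP2C19 inhibition screen: insect-cell recombinant protein plus fluorescent substrate, 1 h, fluorescence intensity. Acetonitrile defined baseline activity. Single 10 uM concentration in duplicate, with concentration-response follow-up for actives.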

Experiment [4] concerns the target human Beta-secretase (BACE), BACE1 (gene 23621) (UniProt P56817). The experiment can be described thus: NVS_ENZ_hBACE: NovaScreen (NVS) Enzymatic Assay for human Beta-secretase (BACE) (AID 2283140).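 Also: hits are inhibitors that reduce fluorescent substrate signal versus DMSO.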 In a few lines: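 Fluorescence intensity read-out of protease activity defines this endpoint; signal loss relative to DMSO baseline marks inhibition. Recombinant enzyme from SF9 cells, cell-free format, 1 h exposure. Single-concentration duplicate screen (25 uM) precedes concentration-series follow-up.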

Experiment [5] deals with human Dual Specificity Protein Phosphatase 3 (DUSP3), DUSP3 (gene 1845) (UniProt P51452). The experiment can be described thus: NVS_ENZ_hDUSP3: NovaScreen (NVS) Enzymatic Assay for human Dual Specificity Protein Phosphatase 3 (DUSP3) (AID 2283152). Put shortly: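 Cell-free fluorescence-intensity enzyme activity assay with recombinant protein and substrate; loss of signal fitted relative to DMSO baseline. Primary screen in duplicate at 25 uM, actives then run in concentration series; measured 0 h after dosing.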
human Dual Specificity Protein Phosphatase 3 (DUSP3), DUSP3 (gene 1845), sequence (P51452 whole entry, looked up): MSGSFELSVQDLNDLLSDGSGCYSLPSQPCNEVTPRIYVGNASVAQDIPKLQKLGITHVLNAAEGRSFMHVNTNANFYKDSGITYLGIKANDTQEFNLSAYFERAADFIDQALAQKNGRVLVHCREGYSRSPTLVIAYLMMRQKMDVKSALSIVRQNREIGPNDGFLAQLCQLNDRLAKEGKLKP

Experiment [6] has as its target human Esterase Plasma (ES), BCHE (gene 590) (UniProt P06276). Description: NVS_ENZ_hES: NovaScreen (NVS) Enzymatic Assay for human Esterase Plasma (ES) (AID 2283157). In a few lines:
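Screening ran at 25 uM in duplicate, followed by singleton concentration series reaching 50 uM for actives. Human plasma protein, colorimetric detection, 0.25 h exposure, DMSO negative control.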

Experiment [7] has as its target human CYP2D6, CYP2D6 (gene 1565) (UniProt P10635). Description: NVS_ADME_hCYP2D6: NovaScreen (NVS) CYP450-related Enzyme Activity (ADME) Assay for human CYP2D6 (AID 2283107). Put shortly: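 Biochemical fluorescence assay, insect-cell-derived enzyme. Read at 1 h; inhibition taken from loss of signal against acetonitrile. Screened at 10 uM in duplicate, with concentration series for actives.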

Experiment [8] has as its target human Colony Stimulating Factor 1 Receptor (CSF1R), CSF1R (gene 1436) (UniProt P07333). The experiment can be described thus: NVS_ENZ_hCSF1R: NovaScreen (NVS) Enzymatic Assay for human Colony Stimulating Factor 1 Receptor (CSF1R) (AID 2283150). In a few lines:
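Compounds screened in duplicate at 25 uM, then concentration-response (top 50 uM) for those passing threshold such as 30% inhibition; recombinant CSF1R activity measured 1 h post-dosing via fluorescent substrate/product mobility-shift separation, loss of signal versus DMSO.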

In experiment [9] the target is human Elastase, ELANE (gene 1991) (UniProt P08246). The experiment can be described thus: NVS_ENZ_hElastase: NovaScreen (NVS) Enzymatic Assay for human Elastase (AID 2283153). Put shortly: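 Concentration-response to 50 uM max, run singly for chemicals passing a threshold (e.g., 30% inhibition) in a duplicate 25 uM single-point screen. Neutrophil-derived human elastase, absorbance read-out of enzyme activity at 1.5 h; DMSO baseline.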
human Elastase, ELANE (gene 1991), sequence (P08246 whole entry, looked up): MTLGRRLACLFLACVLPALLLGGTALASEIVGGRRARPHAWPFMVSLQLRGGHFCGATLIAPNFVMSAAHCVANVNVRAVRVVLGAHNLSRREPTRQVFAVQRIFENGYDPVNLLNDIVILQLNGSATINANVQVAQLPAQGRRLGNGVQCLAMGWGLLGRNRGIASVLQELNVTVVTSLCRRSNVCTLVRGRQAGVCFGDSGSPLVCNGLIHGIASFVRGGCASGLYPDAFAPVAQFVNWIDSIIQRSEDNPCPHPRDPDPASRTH

The target in experiment [10] is human Ephrin type-A Receptor 1 (EphA1), EPHA1 (gene 2041) (UniProt P21709). The experiment can be described thus: NVS_ENZ_hEphA1: NovaScreen (NVS) Enzymatic Assay for human Ephrin type-A Receptor 1 (EphA1) (AID 2283158).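 Also: activity is signal loss versus DMSO meaning EphA1 kinase inhibition.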 Put shortly: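 Here the EphA1 protein is recombinant and the substrate fluorescent, with electrophoretic separation before fluorescence detection at 1 hour. Signal loss against DMSO defines activity; plate controls included; follow-up concentration series reach 50 uM.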
human Ephrin type-A Receptor 1 (EphA1), EPHA1 (gene 2041), sequence (P21709 whole entry, looked up): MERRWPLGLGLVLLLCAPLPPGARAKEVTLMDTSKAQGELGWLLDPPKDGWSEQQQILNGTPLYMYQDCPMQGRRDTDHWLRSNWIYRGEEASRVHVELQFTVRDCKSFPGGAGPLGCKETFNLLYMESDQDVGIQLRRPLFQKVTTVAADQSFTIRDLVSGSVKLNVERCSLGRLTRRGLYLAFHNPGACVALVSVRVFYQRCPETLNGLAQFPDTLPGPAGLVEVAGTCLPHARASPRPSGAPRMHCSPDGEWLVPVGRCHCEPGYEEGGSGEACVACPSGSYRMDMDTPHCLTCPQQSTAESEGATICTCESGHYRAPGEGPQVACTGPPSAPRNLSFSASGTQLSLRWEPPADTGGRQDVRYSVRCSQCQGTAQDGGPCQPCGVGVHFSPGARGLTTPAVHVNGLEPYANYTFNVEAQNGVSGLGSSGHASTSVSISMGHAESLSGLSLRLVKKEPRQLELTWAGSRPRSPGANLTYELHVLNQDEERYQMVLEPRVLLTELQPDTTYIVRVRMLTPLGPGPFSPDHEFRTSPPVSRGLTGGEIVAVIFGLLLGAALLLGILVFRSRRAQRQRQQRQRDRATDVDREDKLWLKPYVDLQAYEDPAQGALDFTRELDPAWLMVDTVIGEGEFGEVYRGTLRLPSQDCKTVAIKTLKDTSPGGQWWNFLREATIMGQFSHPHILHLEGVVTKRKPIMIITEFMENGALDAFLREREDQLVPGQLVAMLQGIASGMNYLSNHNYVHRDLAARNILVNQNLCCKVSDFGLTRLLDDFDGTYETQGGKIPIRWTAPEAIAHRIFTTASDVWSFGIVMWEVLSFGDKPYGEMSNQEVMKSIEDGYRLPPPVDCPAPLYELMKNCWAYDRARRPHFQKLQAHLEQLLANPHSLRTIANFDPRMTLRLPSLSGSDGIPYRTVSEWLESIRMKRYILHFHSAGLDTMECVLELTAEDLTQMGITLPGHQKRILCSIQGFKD

Experiment [11] has as its target human Acid Phosphatase 1 (ACP1), ACP1 (gene 52) (UniProt P24666). Description: NVS_ENZ_hACP1: NovaScreen (NVS) Enzymatic Assay for human Acid Phosphatase 1 (ACP1) (AID 2283136). In a few lines: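 Cell-free fluorescence read-out of phosphatase activity, substrate and product separated by mobility shift, taken 1.5 h after compound addition; protein produced in Sf9. Single 25 uM duplicate screen, followed by concentration series for actives, scored as signal loss relative to DMSO.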

Experiment [12] addresses human Casein Kinase 1-delta (CK1D), CSNK1D (gene 1453) (UniProt P48730). Description: NVS_ENZ_hCK1D: NovaScreen (NVS) Enzymatic Assay for human Casein Kinase 1-delta (CK1D) (AID 2283148). Put shortly: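 Recombinant human CK1-delta, cell-free; fluorescent substrate with electrophoretic mobility-shift separation of product, read 1 h after dosing. Single 25 uM duplicate screen, then concentration-response up to 50 uM; loss of signal vs DMSO.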

The target in experiment [13] is human Caspase 8 (CASP8), CASP8 (gene 841) (UniProt Q14790). Description: NVS_ENZ_hCASP8: NovaScreen (NVS) Enzymatic Assay for human Caspase 8 (CASP8) (AID 2283146). In a few lines:
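The primary screen tested compounds in duplicate at a single 25 uM concentration, with actives followed up in concentration series. Activity of recombinant (E. coli) protease was measured by fluorescence 1 h post-dose, as signal loss against DMSO.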

The target of the next experiment is Caspase-3 (Homo sapiens) (UniProt P42574). Description: NVS_ENZ_hCASP3: NovaScreen (NVS) Enzymatic Assay for human Caspase 3 (CASP3) (AID 2283139). Put shortly: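 Single-concentration screening at 25 uM in duplicate, with concentration-response follow-up to a 50 uM maximum for chemicals passing the threshold. Caspase-3 (human, E. coli-expressed) activity was read as substrate fluorescence after 1 h, with loss of signal relative to DMSO.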

Inconclusive results are not listed. Calls of active or inactive are those of the source. The calls were made as follows: active = hit-call score of the fitted dose curve at least 0.9, where 1 is the maximum; inconclusive = response in the unintended direction; inactive = score below 0.9.

human Beta-secretase (BACE), BACE1 (gene 23621), sequence (P56817 whole entry, looked up): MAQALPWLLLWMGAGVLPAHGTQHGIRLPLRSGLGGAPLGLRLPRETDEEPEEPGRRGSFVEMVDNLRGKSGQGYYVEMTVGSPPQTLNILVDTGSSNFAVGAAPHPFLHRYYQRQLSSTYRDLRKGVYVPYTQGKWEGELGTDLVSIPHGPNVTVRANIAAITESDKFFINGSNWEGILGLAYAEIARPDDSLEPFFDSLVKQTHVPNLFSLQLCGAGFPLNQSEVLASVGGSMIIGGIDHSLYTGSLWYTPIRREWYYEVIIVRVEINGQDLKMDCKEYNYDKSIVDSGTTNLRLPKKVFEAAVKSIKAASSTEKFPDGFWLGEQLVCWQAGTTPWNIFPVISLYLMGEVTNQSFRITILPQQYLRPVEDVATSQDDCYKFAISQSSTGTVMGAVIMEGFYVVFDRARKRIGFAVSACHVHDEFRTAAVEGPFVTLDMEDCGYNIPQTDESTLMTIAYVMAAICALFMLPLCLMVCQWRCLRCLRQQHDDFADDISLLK
human Esterase Plasma (ES), BCHE (gene 590), sequence (P06276 whole entry, looked up): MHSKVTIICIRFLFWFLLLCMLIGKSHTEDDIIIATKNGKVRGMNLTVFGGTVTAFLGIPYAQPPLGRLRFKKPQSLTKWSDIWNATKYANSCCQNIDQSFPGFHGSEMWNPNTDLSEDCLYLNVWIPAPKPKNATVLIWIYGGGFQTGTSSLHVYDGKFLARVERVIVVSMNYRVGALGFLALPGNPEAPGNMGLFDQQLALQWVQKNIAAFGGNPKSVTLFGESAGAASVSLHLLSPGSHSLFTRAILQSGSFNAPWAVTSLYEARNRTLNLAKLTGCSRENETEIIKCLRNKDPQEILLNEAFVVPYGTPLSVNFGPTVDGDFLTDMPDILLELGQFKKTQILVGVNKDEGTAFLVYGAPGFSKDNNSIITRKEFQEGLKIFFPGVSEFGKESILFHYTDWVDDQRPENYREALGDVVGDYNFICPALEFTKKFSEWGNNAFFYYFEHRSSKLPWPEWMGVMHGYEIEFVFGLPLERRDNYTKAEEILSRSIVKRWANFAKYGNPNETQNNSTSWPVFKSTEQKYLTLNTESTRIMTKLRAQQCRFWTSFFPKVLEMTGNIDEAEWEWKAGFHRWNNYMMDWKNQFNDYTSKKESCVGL
human Colony Stimulating Factor 1 Receptor (CSF1R), CSF1R (gene 1436), sequence (P07333 whole entry, looked up): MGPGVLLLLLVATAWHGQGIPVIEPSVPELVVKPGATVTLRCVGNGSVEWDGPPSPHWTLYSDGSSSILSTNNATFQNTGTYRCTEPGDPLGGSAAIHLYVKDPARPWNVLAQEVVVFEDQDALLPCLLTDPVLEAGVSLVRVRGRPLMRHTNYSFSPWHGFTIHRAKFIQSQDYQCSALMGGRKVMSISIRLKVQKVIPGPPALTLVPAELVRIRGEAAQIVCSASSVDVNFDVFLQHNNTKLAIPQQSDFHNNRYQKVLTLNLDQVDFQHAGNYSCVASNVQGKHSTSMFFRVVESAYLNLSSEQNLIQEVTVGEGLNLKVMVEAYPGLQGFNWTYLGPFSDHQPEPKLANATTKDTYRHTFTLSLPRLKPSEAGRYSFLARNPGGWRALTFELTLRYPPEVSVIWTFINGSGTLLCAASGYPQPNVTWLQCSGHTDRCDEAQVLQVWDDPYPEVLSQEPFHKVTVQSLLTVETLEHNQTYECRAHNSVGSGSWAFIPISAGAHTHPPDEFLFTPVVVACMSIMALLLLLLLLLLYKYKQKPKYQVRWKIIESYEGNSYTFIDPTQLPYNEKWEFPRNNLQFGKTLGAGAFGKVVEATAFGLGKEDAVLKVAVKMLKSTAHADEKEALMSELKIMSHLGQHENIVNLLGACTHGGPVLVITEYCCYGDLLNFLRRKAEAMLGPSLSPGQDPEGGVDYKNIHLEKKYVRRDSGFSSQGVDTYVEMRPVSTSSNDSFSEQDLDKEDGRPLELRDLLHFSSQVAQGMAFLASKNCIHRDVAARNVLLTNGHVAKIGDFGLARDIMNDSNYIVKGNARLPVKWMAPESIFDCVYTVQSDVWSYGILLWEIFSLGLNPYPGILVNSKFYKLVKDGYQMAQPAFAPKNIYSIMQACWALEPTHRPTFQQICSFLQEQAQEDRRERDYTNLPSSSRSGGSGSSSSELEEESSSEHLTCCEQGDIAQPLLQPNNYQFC
human CYP2D6, CYP2D6 (gene 1565), sequence (P10635 whole entry, looked up): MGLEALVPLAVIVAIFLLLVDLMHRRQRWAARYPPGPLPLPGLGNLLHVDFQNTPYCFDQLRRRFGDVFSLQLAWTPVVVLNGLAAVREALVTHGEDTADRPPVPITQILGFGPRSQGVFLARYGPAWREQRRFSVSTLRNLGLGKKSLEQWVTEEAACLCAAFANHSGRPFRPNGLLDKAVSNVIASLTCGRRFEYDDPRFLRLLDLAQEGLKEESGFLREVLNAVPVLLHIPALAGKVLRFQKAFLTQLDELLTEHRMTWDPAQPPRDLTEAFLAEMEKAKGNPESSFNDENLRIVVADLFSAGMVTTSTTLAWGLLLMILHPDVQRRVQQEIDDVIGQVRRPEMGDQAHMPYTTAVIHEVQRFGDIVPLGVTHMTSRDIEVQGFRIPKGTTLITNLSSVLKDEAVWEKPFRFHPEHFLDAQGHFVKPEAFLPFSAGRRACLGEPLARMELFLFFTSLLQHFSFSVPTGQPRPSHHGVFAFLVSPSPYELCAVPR

In the case of `CCCOc1sc(C(=O)N2CCC(c3cc(CN)ccc3F)CC2)c(C)c1Br`, the AC50 (commonly the midpoint of the concentration-response curve, whichever way the signal moves) in [1] was 1.92 µM (active); in experiment [2], 14.4 µM (active); in [3], 0.68 µM (active); in experiment [4] it was 4.17 µM (active); in experiment [5], 7.33 µM (active); in experiment [6], 8.81 µM (active).
`C#C[C@]1(O)CC[C@H]2[C@@H]3CCC4=CC(=O)CC[C@@H]4[C@H]3CC[C@@]21C`: the concentration at half-maximal activity (AC50) in experiment [3] is 3.13 µM (active).
For the compound `O=C(OCCOCCOC(=O)c1ccccc1)c1ccccc1`, the figures for the AC50 in [1] and in experiment [3] were 15.3 µM (active) and 7.94 µM (active), respectively.
In the case of `Cc1cc(CCN2CCN(c3nsc4ccccc34)CC2)cc2c1NC(=O)CC2(C)C`, the compound was called inactive in [7] and in [8]. Further, the AC50 in experiment [1] is 10 µM (active); in [3], 4.35 µM (active); in experiment [6], 22.2 µM (active).
In the case of `CC1=C(/C=C/C(C)=C/C=C/C(C)=C/C(=O)O)C(C)(C)CCC1`, the result in experiment [7] and in [3] was inactive.
As for `NC(=O)N(O)[C@@H]1C=C[C@H](Oc2cccc(Oc3ccc(F)cc3)c2)C1`, the figures for the concentration at half-maximal activity (AC50) in [7], in experiment [2] and in experiment [3] were 1.16 µM (active), 4.62 µM (active) and 0.644 µM (active), respectively. Further, the compound was called inactive in experiment [6].
On to `CC#C[C@]1(O)CC[C@H]2[C@@H]3CCC4=CC(=O)CCC4=C3[C@@H](c3ccc(N(C)C)cc3)C[C@@]21C`, for which the concentration at half-maximal activity (AC50) in experiment [1] was 4.12 µM (active); in experiment [3], 3.91 µM (active); in experiment [9], 2.18 µM (active); in experiment [6], 4.97 µM (active). The compound was called inactive in experiment [5].
Take `CCCCCCCCCCCCCC[N+](C)(C)C`: the half-maximal activity concentration (AC50) was 3.64 µM (active) in experiment [7], 2.73 µM (active) in experiment [3] and 4.96 µM (active) in [4]. Moreover, the result in experiment [10] was inactive.
For `OCCC(F)(F)C(F)(F)C(F)(F)C(F)(F)C(F)(F)C(F)(F)F`, the AC50 in experiment [3] was 6.15 µM (active).
In the case of `O=[N+]([O-])c1ccc(O)cc1`, the call in [7] and in [3] was inactive.
`CC(=O)NC1(c2cccc(F)c2)CCN(CC[C@@]2(c3ccc(Cl)c(Cl)c3)CN(c3ccccc3)C(=O)CO2)CC1`: the AC50 was 2.77 µM (active) in experiment [7]; 6.63 µM (active) in [1]; 1.78 µM (active) in experiment [2]; 1.79 µM (active) in experiment [3]; 8.58 µM (active) in experiment [9]; 3.79 µM (active) in experiment [6].
As to `CC[C@H](c1ccc(O)cc1)[C@@H](CC)c1ccc(O)cc1`, the results for the half-maximal activity concentration (AC50) in experiment [1] and in experiment [3] were 0.295 µM (active) and 5.22 µM (active), respectively.
`CCCOC(=O)c1ccc(O)cc1`: in experiment [8], the call was inactive.
For the compound `COCC(C)OCC(C)O` (configuration not stated), the compound was called inactive in experiment [11], in experiment [12] and in [8].
In the case of `C=C(C)C(=O)OCCC(F)(F)C(F)(F)C(F)(F)C(F)(F)C(F)(F)C(F)(F)F`, in experiment [13], the AC50 is 1.96 µM (active).
As for `CC(O)CO` (configuration not stated), the result with Caspase-3 (Homo sapiens) was inactive.
Turning to `CCCCC(CC)COC(=O)CCCCC(=O)OCc1ccccc1` (configuration not stated), in [3], the concentration at half-maximal activity (AC50) was 13.2 µM (active). Besides, the outcome in experiment [6] was inactive.
Regarding `O=C(O)c1ccccc1C(c1ccc(O)cc1)c1ccc(O)cc1`, in [3], the AC50 was 5.38 µM (active). The call in experiment [12] was inactive.
For the compound `CC(C)(C)c1ccc(O)c(C(C)(C)C)c1`, in [4], the call was inactive.
Regarding `C[C@@H]1C[C@H]2[C@@H]3CCC4=CC(=O)C=C[C@]4(C)[C@@]3(F)[C@@H](O)C[C@]2(C)[C@@]1(O)C(=O)COP(=O)(O)O`, the result in [10] was inactive.
